The results in this text go back to paper PMC12820563, “FoxP3 forms a head-to-head dimer in vivo and stabilizes its multimerization on adjacent microsatellites”.

Over roughly 16,000 sequences, “rpm ratio (pull-down/input)” has its median near 0.5; the highest 2% begin near 5.5. The list comes from a sample in which the highest values are over-represented; it also holds similar and randomly drawn sequences.

This experiment deals with T1, MBP-FoxP3dN (Mus musculus, UniProt Q99JB6 188-423).
T1 sequence: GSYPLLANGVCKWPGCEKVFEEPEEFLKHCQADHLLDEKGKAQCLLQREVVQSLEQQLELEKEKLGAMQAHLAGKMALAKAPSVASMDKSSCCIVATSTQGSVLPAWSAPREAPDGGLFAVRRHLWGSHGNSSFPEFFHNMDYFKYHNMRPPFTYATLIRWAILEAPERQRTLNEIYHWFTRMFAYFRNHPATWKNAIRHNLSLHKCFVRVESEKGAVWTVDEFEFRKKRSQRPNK
Kind of experiment: PD-seq (MBP pull-down with sequencing); 20 mM Tris-HCl pH 7.5, 100 mM NaCl, 1.5 mM MgCl2, 0.4 uM protein, 0.1 uM dsDNA library, 30 min, room temperature, amylose pull-down; high values mean tight binding. The following applies: protein: recombinant; tags: His6-MBP; chain copies: 2; dsDNA, one strand shown. The method, boiled down: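 Binding is given as reads-per-million enrichment, pull-down over input, with replicates pooled. The bait was an N-terminus-lacking mouse FoxP3 or FoxP1 fragment with a His6-MBP tag, expressed in E. coli and used at 0.4 µM with 0.1 µM Klenow-filled degenerate double-stranded DNA library for 30 min at room temperature in Tris pH 7.5 buffer with NaCl and MgCl2. Amylose resin pull-down with three washes was followed by proteinase K release, PCR barcoding and Illumina sequencing.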
Turning to “GATGATTGTTCTCCCAGCTGATGAATTATTTCATTCGAGTAAACAAATTTTCCTAATCTTTCTGTTCAAGCGCCATCTAC”, the binding signal is 0.381 RPM ratio (pull-down/input).

For the sequence “GATGATTGTTCTCCCAGCTGATGAATTGGGTCATTCGAGTAAACAAATTTTCCTAATCTTTCTGTTCAAGCGCCATCTAC”, the binding signal was 0.64 RPM ratio (pull-down/input).

With “GATGATTGTTCTCCCAGCTGATGAATTATATTTATCGAGTAAACAAATTTTCCTAATCTTTCTGTTCAAGCGCCATCTAC”, the binding signal is 5.59 RPM ratio (pull-down/input).

On to “GATGATTGTTCTCCCAGCTGATGAATTTGTTAGCTCGAGTAAACAAATTTTCCTAATCTTTCTGTTCAAGCGCCATCTAC”, for which the binding signal was 6.55 RPM ratio (pull-down/input).

On to “GATGATTGTTCTCCCAGCTGATGAATTCCGGCATTCGAGTAAACAAATTTTCCTAATCTTTCTGTTCAAGCGCCATCTAC”, for which the binding signal was 4.43 RPM ratio (pull-down/input).

For “GATGATTGTTCTCCCAGCTGATGAATTGCAATCATCGAGTAAACAAATTTTCCTAATCTTTCTGTTCAAGCGCCATCTAC”, the binding signal was 2.79 RPM ratio (pull-down/input).

Take “GATGATTGTTCTCCCAGCTGATGAATTGGTACGCTCGAGTAAACAAATTTTCCTAATCTTTCTGTTCAAGCGCCATCTAC”: the binding signal was 0.466 RPM ratio (pull-down/input).

As to “GATGATTGTTCTCCCAGCTGATGAATTCCGTCAATCGAGTAAACAAATTTTCCTAATCTTTCTGTTCAAGCGCCATCTAC”, the binding signal was 0.393 RPM ratio (pull-down/input).

Consider “GATGATTGTTCTCCCAGCTGATGAATTTCTTGCCTCGAGTAAACAAATTTTCCTAATCTTTCTGTTCAAGCGCCATCTAC”, for which the binding signal is 0.494 RPM ratio (pull-down/input).

For the sequence “GATGATTGTTCTCCCAGCTGATGAATTGTGGCGTTCGAGTAAACAAATTTTCCTAATCTTTCTGTTCAAGCGCCATCTAC”, the binding signal is 2.54 RPM ratio (pull-down/input).

Turning to “GATGATTGTTCTCCCAGCTGATGAATTGTGCGTCTCGAGTAAACAAATTTTCCTAATCTTTCTGTTCAAGCGCCATCTAC”, the binding signal is 6.12 RPM ratio (pull-down/input).

Take “GATGATTGTTCTCCCAGCTGATGAATTTCATAGGTCGAGTAAACAAATTTTCCTAATCTTTCTGTTCAAGCGCCATCTAC”: the binding signal is 0.343 RPM ratio (pull-down/input).

As to “GATGATTGTTCTCCCAGCTGATGAATTTAAACGCTCGAGTAAACAAATTTTCCTAATCTTTCTGTTCAAGCGCCATCTAC”, the binding signal was 0.381 RPM ratio (pull-down/input).

Regarding “GATGATTGTTCTCCCAGCTGATGAATTCTCCGCCTCGAGTAAACAAATTTTCCTAATCTTTCTGTTCAAGCGCCATCTAC”, the binding signal was 0.428 RPM ratio (pull-down/input).

Consider “GATGATTGTTCTCCCAGCTGATGAATTCTGCATGTCGAGTAAACAAATTTTCCTAATCTTTCTGTTCAAGCGCCATCTAC”, for which the binding signal is 5.95 RPM ratio (pull-down/input).

As to “GATGATTGTTCTCCCAGCTGATGAATTATTACATTCGAGTAAACAAATTTTCCTAATCTTTCTGTTCAAGCGCCATCTAC”, the binding signal is 0.591 RPM ratio (pull-down/input).

On to “GATGATTGTTCTCCCAGCTGATGAATTGCATCTCTCGAGTAAACAAATTTTCCTAATCTTTCTGTTCAAGCGCCATCTAC”, for which the binding signal is 4.07 RPM ratio (pull-down/input).

As to “GATGATTGTTCTCCCAGCTGATGAATTGAGCATCTCGAGTAAACAAATTTTCCTAATCTTTCTGTTCAAGCGCCATCTAC”, the binding signal was 6.26 RPM ratio (pull-down/input).

For the sequence “GATGATTGTTCTCCCAGCTGATGAATTGGCGCATTCGAGTAAACAAATTTTCCTAATCTTTCTGTTCAAGCGCCATCTAC”, the binding signal is 6.97 RPM ratio (pull-down/input).

For “GATGATTGTTCTCCCAGCTGATGAATTAGCCGACTCGAGTAAACAAATTTTCCTAATCTTTCTGTTCAAGCGCCATCTAC”, the binding signal was 0.205 RPM ratio (pull-down/input).

Consider “GATGATTGTTCTCCCAGCTGATGAATTCTCTGTATCGAGTAAACAAATTTTCCTAATCTTTCTGTTCAAGCGCCATCTAC”, for which the binding signal was 0.441 RPM ratio (pull-down/input).

In the case of “GATGATTGTTCTCCCAGCTGATGAATTTGGTTAGTCGAGTAAACAAATTTTCCTAATCTTTCTGTTCAAGCGCCATCTAC”, the binding signal was 2.03 RPM ratio (pull-down/input).

Take “GATGATTGTTCTCCCAGCTGATGAATTATTTGTCTCGAGTAAACAAATTTTCCTAATCTTTCTGTTCAAGCGCCATCTAC”: the binding signal is 2.46 RPM ratio (pull-down/input).

For the sequence “GATGATTGTTCTCCCAGCTGATGAATTTATGAATTCGAGTAAACAAATTTTCCTAATCTTTCTGTTCAAGCGCCATCTAC”, the binding signal was 0.946 RPM ratio (pull-down/input).

Turning to “GATGATTGTTCTCCCAGCTGATGAATTCCTGTTTTCGAGTAAACAAATTTTCCTAATCTTTCTGTTCAAGCGCCATCTAC”, the binding signal is 0.929 RPM ratio (pull-down/input).

Regarding “GATGATTGTTCTCCCAGCTGATGAATTGTAAACGTCGAGTAAACAAATTTTCCTAATCTTTCTGTTCAAGCGCCATCTAC”, the binding signal was 0.874 RPM ratio (pull-down/input).

On to “GATGATTGTTCTCCCAGCTGATGAATTGTATGTTTCGAGTAAACAAATTTTCCTAATCTTTCTGTTCAAGCGCCATCTAC”, for which the binding signal was 3.89 RPM ratio (pull-down/input).

On to “GATGATTGTTCTCCCAGCTGATGAATTTATGCGGTCGAGTAAACAAATTTTCCTAATCTTTCTGTTCAAGCGCCATCTAC”, for which the binding signal is 1.09 RPM ratio (pull-down/input).

For “GATGATTGTTCTCCCAGCTGATGAATTCTGCCACTCGAGTAAACAAATTTTCCTAATCTTTCTGTTCAAGCGCCATCTAC”, the binding signal is 6.04 RPM ratio (pull-down/input).

For “GATGATTGTTCTCCCAGCTGATGAATTACCAGGCTCGAGTAAACAAATTTTCCTAATCTTTCTGTTCAAGCGCCATCTAC”, the binding signal is 0.357 RPM ratio (pull-down/input).

Regarding “GATGATTGTTCTCCCAGCTGATGAATTCAATTGATCGAGTAAACAAATTTTCCTAATCTTTCTGTTCAAGCGCCATCTAC”, the binding signal is 1.07 RPM ratio (pull-down/input).

As to “GATGATTGTTCTCCCAGCTGATGAATTGTCTTACTCGAGTAAACAAATTTTCCTAATCTTTCTGTTCAAGCGCCATCTAC”, the binding signal was 0.469 RPM ratio (pull-down/input).

For the sequence “GATGATTGTTCTCCCAGCTGATGAATTACCATAATCGAGTAAACAAATTTTCCTAATCTTTCTGTTCAAGCGCCATCTAC”, the binding signal was 0.448 RPM ratio (pull-down/input).
